Where “and” joins values, the source holds several entries; their conditions need not be identical. Identical values can stand only once. Where a structure was tested more than once in an assay, its records may differ in their call. Calls of active or inactive are those of the source. The calls were made as follows: active = hit-call score of the fitted dose curve at least 0.9, where 1 is the maximum; inactive = score below 0.9.

The nature of the assay: ATG_CMV_CIS: Attagene CIS-FACTORIAL HepG2 Assay for human CMV (Internal Marker) (AID 2282928).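 Also: endpoint acts as a background internal control marker rather than a target.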 Particulars: HepG2 CMV promoter reporter, transcription factor profiling; actives raise or lower the signal. The method, then:
ATG_CIS is a cell-based, multiplexed-readout assay that uses HepG2, a human liver cell line, with measurements taken at 24 hours after chemical dosing in a 24-well plate.ATG_CMV_CIS is one of 52 assay component(s) measured or calculated from the ATG_CIS assay. It is designed to make measurements of mRNA induction, a form of inducible reporter, as detected with fluorescence intensity signals by Reverse transcription polymerase chain reaction (RT-PCR) and Capillary electrophoresis technology.Data from the assay component ATG_CMV_CIS was analyzed into 1 assay endpoint. This assay endpoint, ATG_CMV_CIS, was analyzed with bidirectional fitting relative to DMSO as the negative control and baseline of activity. Using a type of inducible reporter, measures of mRNA for gain or loss-of-signal activity can be used to understand the background control at the transcription factor-level as they relate to the gene . Furthermore, this assay endpoint can be referred to as a secondary readout, because this assay has produced multiple assay endpoints where this one serves a background control function. To generalize the intended target to other relatable targets, this assay endpoint is annotated to the background measurement intended target family, where the subfamily is internal marker.
Human liver HepG2 cells are transiently transfected with multiple reporter transcription units (MRTUs) in 6-well plates using FuGene 6 reagent (Roche; 3 ml FuGene/1 mg DNA). The MRTU constructs are regulated by a cis-regulating element (promoter). […] A major difference between the CIS and TRANS system is that in CIS activities of endogenous TFs are measured, whereas the TRANS assay evaluates changes in activities of exogenous, chimeric NR-Gal4 proteins. […] At the end of 24 hour incubation, total RNA was isolated using TriZol reagent (Invitrogen). The isolated RNA is then reverse-transcribed using oligo(dT) primer and Mo-MLV reverse transcriptase (Invitrogen) with DNAse I (Ambion) treatment for 30 min. The one-tenth of the produced cDNA was amplified by PCR using Taq DNA polymerase (Invitrogen) and two reporter sequence-specific primers. The PCR products were fluorescently labeled by primer extension with 6-arboxyfluorescein (6-FAM) 5'-labeled reporter sequence-specific primer (2 min at 95 C, 20 s at 68 C and 10 min at 72 C) and these products were digested with 5U of HpaI (New England Biolabs) for 2h at 37 C. The fragments were purified using Qiaquick PCR columns (Qiagen), analyzed on an ABI 3130xL genetic analyzer (Applied Biosystems) with peak positions identified by using a set of X-rhodamine (ROX)-labeled MapMarker1000 molecular weight standards (BioVentures). The raw capillary electrophoresis data was processed using Attagraph software (Attagene).
As for `C=C(C)CCCC(C)CCO` (stereo not given), the result was inactive. Usually AC50 stands for the midpoint of the concentration-response curve, whichever way the signal moves. Take `O=C(c1ccc(OCCN2CCCCC2)cc1)c1c(-c2ccc(O)cc2)sc2cc(O)ccc12`: the concentration at half-maximal activity (AC50) was 14.8 µM (active) and 7.91 µM (active); the result was inactive. Take `CCCCCCCCCCO[C@@H]1O[C@H](CO)[C@@H](O)[C@H](O)[C@H]1O`: the call was inactive. In the case of `c1ccc(OCCOc2ccccc2)cc1`, the outcome was inactive. With `CC1=C(C=O)C(C)(C)CCC1`, the result was inactive. For `NC(=O)c1cnccn1`, the outcome was inactive.

Consider `CCCCCCCCOS(=O)(=O)O`, for which the molecule was called inactive. Still for that read-out and setting: then `CCC(=O)OC(C)(C)C1CC=C(C)CC1` (stereo not given), with “inactive”. Still for that read-out and setting: then `CCCCCCC(C)O` (stereo not given), with “inactive”. Take `CC(C)=CCCC(C)=CC(=O)O`: the molecule was classed as inactive. On the same count and under the same terms, the entry for `CCCCCC(=O)O[C@]1(C(C)=O)CC[C@H]2[C@@H]3CCC4=CC(=O)CC[C@]4(C)[C@H]3CC[C@@]21C` is “inactive”. For `C1COCO1`, the molecule was classed as inactive.

For `Cc1ccc(C(C)(C)O)cc1`, the result was inactive. As for `C[C@]12CC[C@@H]3c4ccc(O)cc4CC[C@H]3[C@@H]1CC[C@@H]2O`, the AC50 was 19.5 µM (active) [middle of 4 runs] and the molecule was classed as inactive. Consider `Nc1ccc(N)c([N+](=O)[O-])c1`, for which the AC50 was 77.1 µM (active) [middle of 5 runs].

For the molecule `OC[C@@H](O)[C@H](O)[C@@H](O)[C@@H](O)CO`, the molecule was called inactive. With `CC/C(=C(\c1ccccc1)c1ccc(OCCN(C)C)cc1)c1ccccc1`, the outcome was inactive. `CC(CO)(CO)[N+](=O)[O-]`: the call was inactive. For the molecule `O=S1(=O)CC=CC1`, the call was inactive. On to `CCOC(=O)CC1(C)OCC(C)O1` (stereo not given), for which the molecule was classed as inactive. As to `O=C(OCc1ccccc1)c1ccccc1O`, the AC50 was 64.1 µM (active). Take `CCOC(=O)C(=O)OCC`: the result was inactive. Consider `CC(C)Cc1ccc(C(C)C(=O)O)cc1` (stereo not given), for which the molecule was called inactive.

As to `CCCCN(CCO)CCO`, the call was inactive. Consider `CCOC(=O)C=Cc1ccccc1`, for which the result was inactive.

`CC(C)C(=O)OCC=Cc1ccccc1`: the outcome was inactive. As for `NC(=O)c1c(Cl)cccc1Cl`, the molecule was called inactive. On to `OCC=Cc1ccccc1`, for which the call was inactive.

`NCCN1CCNCC1`: the call was inactive.

In the case of `C#C[C@]1(O)CC[C@H]2[C@@H]3CCc4cc(O)ccc4[C@H]3CC[C@@]21C`, the outcome was inactive; the half-maximal activity concentration (AC50) was 26.4 µM (active) and 26 µM (active) and 26.2 µM (active).

Take `CCO[Si](CCC#N)(OCC)OCC`: the result was inactive. Still for that read-out and setting: then `CC12CCC(C1)C(C)(C)C2O` (stereo not given), with “inactive”; and `CCOC(=O)CCCCCCCCC(=O)OCC`, with “inactive”. `C=CC(C)CCCC(C)(C)O` (stereo not given): the molecule was classed as inactive.

For the molecule `[Cl][Dy]([Cl])[Cl]`, the molecule was called inactive. Same read-out and setting: the entry for `CC(=O)CCC=C(C)CCC=C(C)C` is “inactive”. Same read-out and setting: the entry for `N#CCCNCCC#N` is “inactive”.
